CHT allo act: human CHT allosteric activation; Q9GZV3; CHT-expressing cells, membrane potential dye, choline EC20; hits give high values; LV-AA mutant CHT in HEK293 cells; B-score at 10 µM; 310,000 tested, 0.49% active; AID 488977;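 active means initial fluorescence not abnormally high and integrated response B-score, plate-corrected, over 3 SD above library mean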
CHT block: inhibits the human high affinity choline transporter | CHT-expressing cells, membrane potential dye, choline response; hits give low values | B-score at 10 µM | 310,000 tested, 0.86% active;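 active means B-score over 3 SD under the library average, and starting fluorescence ratio not unusually high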;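 further: choline stimulus applied at its EC90 after an EC20 pre-addition; B-score computed on integrated fluorescence ratio after choline addition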
EP2 antag: EP2 receptor (human) inhibition; C6 glioma cells expressing human EP2, cAMP TR-FRET; cells stimulated with saturating PGE2; inhibition, % at 25 µM; 260,000 tested, 0.52% active;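 active means percent inhibition above 40 after rounding to a whole number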;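 further: rat C6 glioma host cells with rolipram phosphodiesterase inhibitor present; the protocol text gives 20 µM as final concentration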
Target sequence (P43116 whole entry, looked up): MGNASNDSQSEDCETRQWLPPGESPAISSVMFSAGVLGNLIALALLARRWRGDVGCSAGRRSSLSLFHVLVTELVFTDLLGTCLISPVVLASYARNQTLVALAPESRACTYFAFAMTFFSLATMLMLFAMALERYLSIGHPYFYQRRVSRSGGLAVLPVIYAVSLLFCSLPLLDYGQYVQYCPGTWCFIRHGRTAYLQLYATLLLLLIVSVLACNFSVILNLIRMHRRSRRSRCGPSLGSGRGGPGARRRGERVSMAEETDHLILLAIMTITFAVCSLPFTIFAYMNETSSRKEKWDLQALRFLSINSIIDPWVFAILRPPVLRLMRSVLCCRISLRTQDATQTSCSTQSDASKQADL
EP2 modulator: modulates human prostaglandin E2 receptor EP2 signaling; EP2-expressing cells, cAMP HTRF FRET, PGE2 co-stimulation; induction, % at 25 µM; AID 940; P43116; 260,000 tested, 0.83% active;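 active means compounds whose cAMP rise, as percent of the full-agonist control response, exceeds 60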;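 further: rat C6 glioma line stably carrying human EP2 under a CMV promoter; the protocol text gives 20 µM as final concentration; 100% = response of wells given 1 µM PGE2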
EP2 confirm: human EP2 receptor cAMP induction, negative in counter-screens; shares compounds with EP2 modulator; C6 glioma EP2 cells, cAMP HTRF induction; plus low (about EC15) PGE2 agonist; calls only at 20 µM (by protocol); 1,300 tested, 47% active; AID 1080;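 active means cAMP induction above 50% in the main assay while under 30% in all four parallel counter assays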;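 further: rat C6 glioma cells stably expressing human EP2 receptor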
Active calls of the source: *; i = inactive; . = no result given; + = active, no number; ! = not confirmed by another sample. Shown are actives, neighbours in structure and some others; about 2% of the full set was active somewhere.

SMILES	CHT allo act	CHT block	EP2 antag	EP2 modulator	EP2 confirm
CCc1ccc(NC(=S)N(Cc2ccccc2)Cc2ccccn2)cc1	i	i	18	70*	i
C=CCn1c(=O)c(C(=O)NCCc2ccccc2)c(O)c2ccccc21	i	i	8	67*	i
O=C(CC(Sc1ccccc1)c1cccs1)c1ccco1 (stereo unspecified)	i	i	12	89*	i
Cc1cc2c(o1)c1cnn(CC(=O)NC3CCCC3)c(=O)c1n2C(C)C	.	.	.	-14	.
O=C(NCc1nc(-c2ccncc2)n[nH]1)c1ccc(F)cc1F	.	.	7	15	.
C/C(Cl)=C\Cn1c(NCCc2ccccc2)nc2c1c(=O)n(C)c(=O)n2C	i	i	4	15	.
O=C(O)c1ccccc1C(=O)NCCCn1ccnc1	i	i	.	.	.
CCOc1ccc(OCC)c(NC(=O)CN2CCN(c3cc(C)ccc3C)CC2)c1	i	i	11	78*	+
C=C[C@@](C)(O)CCC1C(=C)C[C@H](O)C2C(C)(C)CCCC12C (stereo partly specified)	.	.	10	79*	+
Cc1ccc(Nc2c(-c3ccc(N4CCOCC4)cc3)nc3cnccn23)cc1	i	i	9	-80	.
COC(=O)c1c(C)nc2ccccc2c1-c1ccccc1	i	i	6	89*	i
CC(C)(C)c1nc2ccccc2c2nnc(SCC(=O)Nc3ccc(N4CCOCC4)cc3)n12	.	.	14	10	.
CCN(CC)S(=O)(=O)c1ccc(NC(=O)c2nc3nc(C)cc(C)n3n2)cc1	i	i	4	-4	.
CCOc1ccc(Br)cc1CNCc1cccnc1	i	i	.	.	.
COc1ccc(CN2CCc3c(nc(N4CCCC(C)C4)[nH]c3=O)C2)cc1OC (stereo unspecified)	.	.	8	-38	.
CCc1nn(CC(=O)N2CCCCC2C)c(=O)c2cc3oc(C)cc3n12 (stereo unspecified)	.	.	4	-6	.
CCC1(CC)Cc2ccccc2-c2nc(NCCO)[nH]c(=O)c21	i	i	16	69*!	i
O=S(=O)(C=C(c1ccccc1)c1ccccc1)c1ccccc1	i	i	14	77*	+
CC(=O)OCC(=O)[C@@]1(O)CCC2C3CCC4=CC(=O)CC[C@]4(C)C3[C@@H](O)C[C@@]21C (stereo partly specified)	.	.	11	-5	.
C#CCOc1ccc(-c2nc3cnccn3c2NCC2CCCO2)cc1OC (stereo unspecified)	.	.	.	-61	.
CN1[C@@H](C(=O)N2CCN(C(=O)c3ccco3)CC2)C[C@@H](c2ccc(F)cc2)NS1(=O)=O	.	.	.	-24	.
COc1cnc(SCc2c(Cl)cccc2Cl)nc1Cl	i	i	6	74*	+
COc1ccc(-c2noc(-c3ccccc3C(=O)Nc3cccnc3)n2)cc1	i	i	4	50	+
CCOc1ccc(-c2nn3c(-c4ccccc4)nnc3s2)cc1	i	i	11	65*	+
C#CCOc1ccc(-c2nc3ccccc3s2)cc1	.	.	7	-63	.
SMILES	CHT allo act	CHT block	EP2 antag	EP2 modulator	EP2 confirm
CCOC(=O)N1CCN(c2ncnc3c2[nH]c2ccc(OC)cc23)CC1	i	i	2	-28	.
c1cncc(-c2nc(N3CCOCC3)c3c4c(sc3n2)CCC4)c1	i	i	6	59	i
Cc1ccn2c(NC(=O)c3ccco3)c(-c3ccccc3)nc2c1	i	i	7	9	.
COc1ccc(C(=O)NNC2=C(C(=O)C(F)(F)F)CCC2)cc1	i	i	6	-19	.
COc1ccc2cc(C)c3nn(CC(=O)NCCCN4CCCC4=O)c(=O)n3c2c1	.	.	2	-37	.
Cc1ccc(C)c2[nH]c(=O)c(C(c3nnnn3Cc3ccccc3)N3c4ccccc4CC3C)cc12 (stereo unspecified)	.	.	9	37	.
CCOC(=O)c1cc(CC)sc1NC(=O)c1ccc2c(c1)OCCO2	i	i	11	69*	+
CCCCCCC/C=C\CCCCCCCCC(=O)O	.	.	10	94*	+
CCC(=O)N(C)c1nc(-c2cc(OC)ccc2OC)cs1	.	.	6	50	.
CN(C)S(=O)(=O)Oc1cccc(C(=O)Nc2cccc(Cl)c2)c1	i	i	28	-56	.
COc1cccc2[nH]c3c(N4CCCCC4)ncnc3c12	i	i	4	94*	+
CC1=CCc2c(cc3oc(C)cc(=O)c3c2O)OC1	.	.	4	52	i
CSc1nnc(CSCc2ccc(Cl)cc2Cl)n1-c1ccccc1	i	i	5	61*	+
COc1ccc(N2CCN(c3nc4c(c(=O)[nH]c(=O)n4C)n3Cc3cccc(C)c3)CC2)cc1	i	i	7	70*	i
O=C(OCC(=O)N1N=C(c2ccc(Cl)cc2)CC1c1ccco1)c1ccco1 (stereo unspecified)	i	i	6	69*	i
Cc1cc(C(=O)Nc2cccc(/C=C/C(=O)O)c2)c(C)o1	i	i	3	99*	+
CCOC(=O)c1sc(NC(=O)C(CC)c2ccccc2)nc1C (stereo unspecified)	.	.	11	-30	.
CCCCn1cc2c(c1-c1cccc(C)c1)c(=O)n(C)c(=O)n2C	i	i	8	43	.
C=CCc1ccc(OCC(O)CO)c(OC)c1 (stereo unspecified)	i	i	.	0	.
Cc1ccccc1OCC(=O)Nc1ccc2c(c1)OCCO2	i	i	5	-6	.
CCOC(=O)c1c(C=O)c(C)n(Cc2ccccc2Cl)c1C	i	i	4	72*	i
O=C(c1ccccc1)C1CN(Cc2ccccc2)CCC1(O)c1ccccc1 (stereo unspecified)	i	i	7	76*	i
CCCOc1ccc(Cl)cc1CNc1ccccc1	i	i	2	73*	+
CCc1c(C)nc2c(-c3cccs3)c(C)[nH]n2c1=O	.	.	.	-10	.
CCSC1=N/C(=C\c2ccccc2)C(=O)N1c1ccc(OC)cc1	i	i	6	79*	+
SMILES	CHT allo act	CHT block	EP2 antag	EP2 modulator	EP2 confirm
Cc1sc2nc(SCC(=O)Nc3ccc(F)cc3)[nH]c(=O)c2c1C	.	.	22	-72	.
COC1CCC(C(=O)NC2(c3ccc4c(c3)OCO4)CCCC2)CC1 (stereo unspecified)	.	.	.	7	.
OC(Cc1ccccc1)(Cc1ccccc1)c1ccccc1	.	.	9	59	i
COc1c(O)ccc(/C=C(\C#N)c2nc3ccccc3[nH]2)c1[N+](=O)[O-]	i	i	2	79*	+
CC1=CC2C(CC1=O)C(C)=CCC2C(C)C (stereo unspecified)	.	.	2	55	+
CCC(=O)N1CC2(C(C)C)CN(C(=O)CC)CC(C(C)C)(C1)C2=O	.	.	12	4	.
CCOC(=O)c1sc(NC(=O)c2cccc(F)c2)nc1C	.	.	14	2	.

Bioassay records from PubChem BioAssay.
